Measurements from publication PMC4336329 (PLoS ONE, 2015).
About 14,000 (4.5%) of roughly 310,000 compounds showed an effect of 50% or more. The effect is printed as a negative number. The full list was thinned out, with strong results kept by preference.

These compounds were tested against human ether-à-go-go-related gene (hERG) potassium channel (human, UniProt Q12809) (assay: primary screen, population patch clamp on CHO cells stably expressing hERG; higher = less effect of the substance).
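Note: peak tail current of the secondary pulse compared with the same well before compound.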

human ether-à-go-go-related gene (hERG) potassium channel, sequence (Q12809 whole entry, looked up): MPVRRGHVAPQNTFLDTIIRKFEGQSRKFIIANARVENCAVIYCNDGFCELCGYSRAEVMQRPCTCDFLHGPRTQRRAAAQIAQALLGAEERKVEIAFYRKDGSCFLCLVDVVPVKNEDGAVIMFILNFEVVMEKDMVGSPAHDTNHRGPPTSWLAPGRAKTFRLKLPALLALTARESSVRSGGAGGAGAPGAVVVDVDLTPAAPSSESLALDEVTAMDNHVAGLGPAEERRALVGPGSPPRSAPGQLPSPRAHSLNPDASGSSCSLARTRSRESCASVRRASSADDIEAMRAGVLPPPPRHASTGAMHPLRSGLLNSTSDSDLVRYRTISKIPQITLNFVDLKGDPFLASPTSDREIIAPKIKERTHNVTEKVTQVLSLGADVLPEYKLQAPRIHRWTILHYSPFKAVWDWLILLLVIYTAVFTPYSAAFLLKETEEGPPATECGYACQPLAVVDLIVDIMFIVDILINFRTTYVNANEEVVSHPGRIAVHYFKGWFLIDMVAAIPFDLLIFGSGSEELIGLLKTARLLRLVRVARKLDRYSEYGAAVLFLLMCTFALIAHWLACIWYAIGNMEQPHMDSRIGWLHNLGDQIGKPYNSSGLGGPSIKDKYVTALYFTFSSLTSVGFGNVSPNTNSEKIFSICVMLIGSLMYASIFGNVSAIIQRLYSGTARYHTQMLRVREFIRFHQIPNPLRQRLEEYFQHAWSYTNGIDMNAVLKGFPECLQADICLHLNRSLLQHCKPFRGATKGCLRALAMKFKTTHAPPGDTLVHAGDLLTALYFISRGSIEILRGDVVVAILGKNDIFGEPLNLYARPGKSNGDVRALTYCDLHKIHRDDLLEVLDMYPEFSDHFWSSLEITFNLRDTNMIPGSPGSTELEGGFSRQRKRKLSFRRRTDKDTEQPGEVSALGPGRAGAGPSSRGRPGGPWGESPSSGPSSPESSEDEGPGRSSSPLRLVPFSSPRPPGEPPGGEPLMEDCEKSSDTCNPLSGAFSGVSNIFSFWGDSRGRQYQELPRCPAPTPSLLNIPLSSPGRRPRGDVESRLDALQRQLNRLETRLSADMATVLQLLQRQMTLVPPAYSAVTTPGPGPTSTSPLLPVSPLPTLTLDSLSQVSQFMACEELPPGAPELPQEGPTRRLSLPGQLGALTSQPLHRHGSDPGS

First: COc1ccc(C(=O)C2CCCN(C(=O)c3noc4c3CCCC4)C2)cc1F (centres unmarked)
Second: COC(=O)c1cccc(NC(=O)c2ccc3c(c2)C(=O)N(CC2CCCO2)C3=O)c1 (centres unmarked)
The “hERG current change (%, negative = inhibition) at 10uM” value of the first is lower: -39.9% for the first, -24.3% for the second.

Compared with `CCc1ccc2[nH]c(=O)c(CN(Cc3ccccc3OC)Cc3nnnn3Cc3ccco3)cc2c1`, `COc1ccc(-n2cc(CNCCc3ncc(C)[nH]3)c(-c3ccccc3Cl)n2)cc1` is lower in “hERG current change (%, negative = inhibition) at 10uM” value: -14.3% for the first, -63.6% for the second.

Compared with `COc1ccc(C(=O)COc2ccc3ccc(=O)oc3c2)cc1`, `COc1ccc(-c2nn(-c3ccccc3)cc2CO)cc1` is higher in “hERG current change (%, negative = inhibition) at 10uM” value: -3.32% for the first, 4.56% for the second.

Going from `CC(=O)n1cc(N(C(=O)CCl)c2ccc(C)cc2)c2ccccc21` to `CC(=O)n1cc(N(C(=O)CCl)c2ccc([N+](=O)[O-])cc2)c2ccccc21`, the “hERG current change (%, negative = inhibition) at 10uM” value falls from -5.35% to -57.1%.

First: CC(=O)n1cc(N(C(=O)CCl)c2ccccc2)c2ccccc21
Second: CC(NC(=O)CN1CCc2ccccc21)c1ccccc1 (centres unmarked)
The “hERG current change (%, negative = inhibition) at 10uM” value of the first is lower: 1.19% for the first, 8.5% for the second.

Compared with `CC1CCCCN1C(=O)CCc1nnc(Cc2c[nH]c3ccccc23)o1` (centres unmarked), `COc1ccccc1-n1c(SCC(=O)NCC2CCCO2)nc2c([nH]c3ccccc32)c1=O` (centres unmarked) is higher in “hERG current change (%, negative = inhibition) at 10uM” value: 4.94% for the first, 9.22% for the second.

First: COc1ccc(S(=O)(=O)N2CCCC(C(=O)Nc3ccc(NC(=O)c4ccccn4)cc3)C2)cc1 (centres unmarked)
Second: COc1ccc(NC(=O)CCS(=O)(=O)c2ccc3c(c2)CCCN3C(C)=O)cc1
The “hERG current change (%, negative = inhibition) at 10uM” value of the first is lower: 4.17% for the first, 9.92% for the second.

First: O=C(CN1C(=O)COc2ccccc21)NCCCN1CCN(Cc2ccccc2)CC1
Second: O=C(CCCN1C(=O)CSc2ncccc21)N1CCN(Cc2ccccc2)CC1
The “hERG current change (%, negative = inhibition) at 10uM” value of the first is lower: -11.7% for the first, 6.42% for the second.

Compared with `O=S(=O)(Nc1ccccn1)c1ccc(-n2cccn2)cc1`, `COc1ccc(-n2cc(CNCCc3cscn3)c(-c3ccccc3Cl)n2)cc1` is lower in “hERG current change (%, negative = inhibition) at 10uM” value: 21.3% for the first, -64.5% for the second.

Going from `CCCN1C2=C(C(=O)CCC2)C(c2ccc(O)c(Br)c2)C2=C1CCCC2=O` to `Cc1ccc(C)c(N2CCN(C(=O)CCCCn3c(=O)[nH]c4ccccc4c3=O)CC2)c1`, the “hERG current change (%, negative = inhibition) at 10uM” value falls from -18.1% to -25.2%.

First: CN1CCN(/N=C/c2nc(-c3ccc(Cl)cc3)n3ccccc23)CC1
Second: CN1CCN(/N=C/c2nc(-c3ccccc3)n3ccccc23)CC1
The “hERG current change (%, negative = inhibition) at 10uM” value of the first is lower: -62.1% for the first, -19.9% for the second.

Compared with `Clc1ccc(-c2nc(/C=N/N3CCOCC3)c3ccccn23)cc1`, `CCCCN(C)C(=O)c1nc2ccccn2c1CN1CCN(C/C=C/c2ccccc2)CC1` is lower in “hERG current change (%, negative = inhibition) at 10uM” value: -5.18% for the first, -83.9% for the second.

Going from `COc1ccc(N2CCN(C(=O)CSc3nnnn3C3CC3)CC2)cc1` to `O=C(Cn1c(=O)[nH]c2ccccc2c1=O)N1CCN(c2cccc(Cl)c2)CC1`, the “hERG current change (%, negative = inhibition) at 10uM” value rises from -13.6% to 15.7%.

Going from `CC(=O)Nc1nc(C)c(-c2nc3ccc([N+](=O)[O-])cc3[nH]2)s1` to `Cc1cccc(-c2nnc(SCC(=O)Nc3cc(C)on3)n2C)c1`, the “hERG current change (%, negative = inhibition) at 10uM” value falls from 13.9% to 1.68%.

Going from `Cc1cccc(-n2cc(CNCCc3nc(C)cc(C)n3)c(-c3cccc(F)c3)n2)c1` to `COc1ccc(-n2cc(CNCCc3nc(C)cc(C)n3)c(-c3ccccc3Cl)n2)cc1`, the “hERG current change (%, negative = inhibition) at 10uM” value rises from -67.9% to -62.6%.

Going from `COc1ccc(-n2cc(CNCCN3CCOC3=O)c(-c3ccccc3Cl)n2)cc1` to `COc1ccc(-n2cc(CNCCCN3CCCC3=O)c(-c3ccccc3Cl)n2)cc1`, the “hERG current change (%, negative = inhibition) at 10uM” value falls from -18.5% to -60.9%.

Going from `Cc1cccc(-n2cc(CN3CCCN(C=O)CC3)c(-c3cccc(F)c3)n2)c1` to `COc1ccc(-n2cc(CNCCc3cnc[nH]3)c(-c3cccc(F)c3)n2)cc1`, the “hERG current change (%, negative = inhibition) at 10uM” value falls from -10.8% to -28.9%.

Going from `CCN1CC(CNCc2cn(-c3ccc(OC)cc3)nc2-c2ccccc2Cl)CC1=O` (centres unmarked) to `CCN1CCC(CNCc2cn(-c3ccc(OC)cc3)nc2-c2ccccc2Cl)C1` (centres unmarked), the “hERG current change (%, negative = inhibition) at 10uM” value rises from -24.4% to -9.43%.

Going from `O=C(Nc1cccc(O)c1)C1CCCN1C(=O)OCc1ccccc1` (centres unmarked) to `COc1ccc(NC(=O)CN(Cc2ccccc2)Cc2ccccc2)cc1S(N)(=O)=O`, the “hERG current change (%, negative = inhibition) at 10uM” value falls from -7.35% to -36.7%.

First: CC(C)Oc1ccc(OCCn2c(S(=O)(=O)O)nc3c(N)ncnc32)cc1
Second: CC(C)Oc1ccc(C(=O)NCC(=O)OCC(=O)N(C)Cc2cccs2)cc1
The “hERG current change (%, negative = inhibition) at 10uM” value of the first is higher: 15.9% for the first, -15.9% for the second.

First: CCC(=O)Nc1ccc(C(=O)N/N=C/c2ccccc2[N+](=O)[O-])cc1
Second: CCN(CC)c1ccc(C(=O)N/N=C(\C)c2ccc(OC)c(OC)c2)cc1
The “hERG current change (%, negative = inhibition) at 10uM” value of the first is higher: 14.1% for the first, 3.53% for the second.

Going from `CCn1c(SCc2ccc(OC)cc2)nnc1-c1ccncc1` to `COc1ccc(N2CC(C(=O)Nc3c4c(nn3-c3ccc(OC)cc3)CS(=O)(=O)C4)CC2=O)cc1` (centres unmarked), the “hERG current change (%, negative = inhibition) at 10uM” value rises from -18.9% to 21.4%.

Going from `Cc1nc(CN2CCN(C(=O)c3ccc(C(C)(C)C)cc3)CC2)cs1.Cl` to `CCCCN(C)C(=O)c1nc2ccccn2c1CN1CCN(C(=O)c2cccs2)CC1`, the “hERG current change (%, negative = inhibition) at 10uM” value falls from -3.25% to -51.8%.

Going from `O=C1COc2ccc3ccccc3c2CN1` to `NNc1nc(-c2ccccc2Cl)nc2ccccc12`, the “hERG current change (%, negative = inhibition) at 10uM” value rises from 6.37% to 11.1%.

Going from `Cc1ccc(S(=O)(=O)N2CCCC2CNC(=O)C(=O)NC2CCCC2)cc1` (centres unmarked) to `Cc1ccc(S(=O)(=O)N2CCC(C(=O)NC3CC3)CC2)cc1`, the “hERG current change (%, negative = inhibition) at 10uM” value rises from -40.3% to -5.59%.

Going from `Cc1ccc(-n2nc3c(=O)n(CCCC(=O)NCCN4CCN(C)CC4)nc(C)c3c2C)cc1` to `O=C(CCCn1c(=O)[nH]c2cc(Cl)ccc2c1=O)NCCN1CCN(c2ccccc2)CC1`, the “hERG current change (%, negative = inhibition) at 10uM” value falls from 16.8% to -48.4%.

Compared with `O=C1CS/C(=N\c2ccccn2)N1C1CCCCC1`, `O=C(CN1C(=O)CSc2ncccc21)N1CCOCC1` is lower in “hERG current change (%, negative = inhibition) at 10uM” value: 13.7% for the first, -6.66% for the second.

First: N#CCN1CCCC(C(N)=O)C1 (centres unmarked)
Second: O=C(CCCn1c(=O)[nH]c2cc(Cl)ccc2c1=O)NCCCN1CCCC1
The “hERG current change (%, negative = inhibition) at 10uM” value of the first is lower: 0.891% for the first, 14.6% for the second.

First: Cc1nnsc1C(=O)NNS(=O)(=O)c1ccccc1
Second: Cc1cccnc1NC(=O)C1CCN(S(=O)(=O)c2cccs2)CC1
The “hERG current change (%, negative = inhibition) at 10uM” value of the first is higher: 8.81% for the first, -6.07% for the second.

Compared with `C=CCOc1ccc(/C=N/NC(=O)C(C)Sc2ccccn2)cc1OCC` (centres unmarked), `C=CCN(Cc1nc(-c2ccccc2)no1)C(=O)c1ccoc1C` is lower in “hERG current change (%, negative = inhibition) at 10uM” value: 20.6% for the first, -4.69% for the second.

Compared with `CCCCN(C)C(=O)c1nc2ccccn2c1CN1CCSCC1`, `CCCCN(C)C(=O)c1nc2ccccn2c1CN1CCN(c2ncccn2)CC1` is lower in “hERG current change (%, negative = inhibition) at 10uM” value: 6.32% for the first, -10.2% for the second.

Compared with `CCCCN(C)C(=O)c1nc2ccccn2c1CN1CCN(c2ccccn2)CC1`, `CCCCN(C)C(=O)c1nc2ccccn2c1CN1CCN(c2cnccn2)CC1` is lower in “hERG current change (%, negative = inhibition) at 10uM” value: -7.16% for the first, -12.4% for the second.

Compared with `COC(=O)C1=C(C(=O)OC)[C@@H]2N(Cc3ccccc3)c3ccccc3[C@@]23C[C@@H](C(=O)OC)N(C(=O)NC(C)(C)C)C3=N1`, `O=C(CCNC(=O)Cn1ccc2ccccc2c1=O)NCCCN1CCN(c2ccccc2F)CC1` is higher in “hERG current change (%, negative = inhibition) at 10uM” value: -11.7% for the first, 10.1% for the second.

First: Brc1cnc(N2CCCCC2)nc1N1CCOCC1
Second: O=C(c1cccnc1)N1CCN(S(=O)(=O)c2ccc(S(=O)(=O)N3CCCC3)cc2)CC1
The “hERG current change (%, negative = inhibition) at 10uM” value of the first is lower: -6.45% for the first, 9.65% for the second.

Going from `CN(C)[C@@H]1C(=O)C(C(N)=O)=C(O)[C@@]2(O)C(=O)C3=C(O)c4c(O)cccc4[C@@](C)(O)C3[C@H](O)C12.Cl` (some centres unmarked) to `COCCn1c(=O)[nH]c2cc(C(=O)NCCN3CCN(c4cccc(Cl)c4)CC3)ccc2c1=O`, the “hERG current change (%, negative = inhibition) at 10uM” value rises from -1.22% to 12.8%.

Compared with `O=C(CCCN1C(=O)CSc2ncccc21)N1CCN(c2cccc(C(F)(F)F)c2)CC1`, `O=C(CCCCn1c(=O)[nH]c2ccccc2c1=O)N1CCN(c2cccc(C(F)(F)F)c2)CC1` is higher in “hERG current change (%, negative = inhibition) at 10uM” value: -56.5% for the first, -56.1% for the second.

First: O=C(CCn1c(=O)[nH]c2ccccc2c1=O)NCCCN1CCN(c2cccc(Cl)c2)CC1
Second: O=C(CCCCCn1c(=O)[nH]c2ccccc2c1=O)NCCCN1CCN(c2ccccc2F)CC1
The “hERG current change (%, negative = inhibition) at 10uM” value of the first is higher: -65.4% for the first, -79.2% for the second.

Going from `COc1cc2[nH]c(=O)n(CCC(=O)NCCCN3CCN(c4ccccc4F)CC3)c(=O)c2cc1OC` to `O=C(CCCn1c(=O)[nH]c2cc(Cl)ccc2c1=O)NCCCN1CCN(c2ccc(F)cc2)CC1`, the “hERG current change (%, negative = inhibition) at 10uM” value falls from -35.4% to -64.9%.

First: Cc1cccc(-n2ncc(C#N)c2-n2cccc2)c1
Second: O=C(CCn1c(=O)[nH]c2ccccc2c1=O)N1CCN(c2cccc(C(F)(F)F)c2)CC1
The “hERG current change (%, negative = inhibition) at 10uM” value of the first is higher: -5.85% for the first, -43% for the second.

Going from `CC(C)NC(=O)NC(=O)CSc1ncccn1` to `O=C(CCCCn1c(=O)[nH]c2ccccc2c1=O)NCc1ccc2c(c1)OCO2`, the “hERG current change (%, negative = inhibition) at 10uM” value falls from 15.7% to -6.99%.

Compared with `Cn1c(=O)oc2cc(S(=O)(=O)N3CCC(C(=O)NCc4ccc(F)cc4)CC3)ccc21`, `O=C(Cn1c(=O)[nH]c2ccccc2c1=O)N1CCN(Cc2ccc3c(c2)OCO3)CC1` is higher in “hERG current change (%, negative = inhibition) at 10uM” value: -8.93% for the first, 0.172% for the second.

`O=C(CCCCCn1c(=O)[nH]c2ccccc2c1=O)N1CCN(Cc2ccc3c(c2)OCO3)CC1` was tested, and the “hERG current change (%, negative = inhibition) at 10uM” value was -71.7%.
